The values that follow come from PubChem BioAssay (EPA / NIEHS).

The structures appear in SMILES notation. Where “and” joins values, the source holds several entries; their conditions need not be identical. Equal entries are not always repeated. Inconclusive results are not listed. More than one record can exist for a structure, and the calls need not agree. Calls of active or inactive are those of the source. How the source made its calls, unless noted: active means hit-call score of the fitted dose curve at least 0.9, where 1 is the maximum; inconclusive means response in the unintended direction; inactive means score below 0.9.

Test [1] concerns the target Cytochrome P450 2C19 (Homo sapiens) (UniProt P33261). Description: NVS_ADME_hCYP2C19: NovaScreen (NVS) CYP450-related Enzyme Activity (ADME) Assay for human CYP2C19 (AID 2283113).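 On AC50: potency for inhibition seen as loss of fluorescent signal.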 In short, it runs like this: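 Cell-free assay of recombinant human CYP2C19 expressed in insect cells, with a fluorogenic substrate; fluorescence intensity read 1 hour after dosing. Loss of signal relative to acetonitrile negative control indicates inhibition. Primary screen at 10 uM in duplicate, then concentration series.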

The target in test [2] is human CYP2C9, CYP2C9 (gene 1559) (UniProt P11712). Description: NVS_ADME_hCYP2C9: NovaScreen (NVS) CYP450-related Enzyme Activity (ADME) Assay for human CYP2C9 (AID 2283108). In short, it runs like this:
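Recombinant human CYP2C9 expressed in SF9 cells, fluorogenic substrate, fluorescence read 0.75 h after dosing. Chemicals first run in duplicate at 10 uM, with actives followed in concentration series; loss of signal versus acetonitrile baseline.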

Test [3] addresses Cytochrome P450 3A4 (Homo sapiens) (UniProt P08684). Description: NVS_ADME_hCYP3A4: NovaScreen (NVS) CYP450-related Enzyme Activity (ADME) Assay for human CYP3A4 (AID 2283110). The procedure, abridged: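 Recombinant CYP3A4 from insect cells, fluorescence enzyme read-out, 0.33 h after chemical addition. Acetonitrile = negative control/baseline. Primary HTS: 10 uM in duplicate; actives re-tested in concentration series.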

Test [4] deals with rat CYP2D2, Cyp2d26 (gene 25053) (UniProt P10634). Description: NVS_ADME_rCYP2D2: NovaScreen (NVS) CYP450-related Enzyme Activity (ADME) Assay for rat CYP2D2 (AID 2283124). In short, it runs like this: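 Single-concentration duplicate testing at 10 uM, followed by concentration-response (top 20 uM) for chemicals passing threshold. Enzyme activity of the recombinant rat isoform measured by fluorescence after 0.75 h, acetonitrile as baseline.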

The target of test [5] is rat CYP2A1, Cyp2a1 (gene 24894) (UniProt P11711). Description: NVS_ADME_rCYP2A1: NovaScreen (NVS) CYP450-related Enzyme Activity (ADME) Assay for rat CYP2A1 (AID 2283114; active means hit-call score of the fitted dose curve at least 0.9, where 1 is the maximum; inactive means score below 0.9). In short, it runs like this:
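Cell-free fluorescence enzyme-activity read on recombinant rat CYP2A1, taken 0.75 h post-dosing. Compounds were screened in duplicate at 10 uM, then hits tested in concentration series (max 20 uM); inhibition scored relative to acetonitrile baseline.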

Test [6] concerns the target rat CYP2C11, Cyp2c11 (gene 29277) (UniProt P08683). Description: NVS_ADME_rCYP2C11: NovaScreen (NVS) CYP450-related Enzyme Activity (ADME) Assay for rat CYP2C11 (AID 2283118). In short, it runs like this: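 Screened first at 10 uM in duplicate, hits followed by concentration-response. Recombinant rat enzyme activity monitored by fluorescence 0.33 h post-dosing, normalised to acetonitrile negative control.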

Test [7] concerns the target rat CYP2C13, Cyp2c13 (gene 171521) (UniProt P20814). Description: NVS_ADME_rCYP2C13: NovaScreen (NVS) CYP450-related Enzyme Activity (ADME) Assay for rat CYP2C13 (AID 2283121). In short, it runs like this: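 Inhibition is read as decreased fluorescent product formation, referenced to acetonitrile vehicle. Cell-free recombinant rat Cyp2c13 reaction ran 0.75 hour; compounds first at 10 uM in duplicate, then concentration series for actives.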

The next test has as its system rat CYP3A1, gene 25642. Description: NVS_ADME_rCYP3A1: NovaScreen (NVS) CYP450-related Enzyme Activity (ADME) Assay for rat CYP3A1 (AID 2283126). The procedure, abridged:
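Compounds went first at 10 uM duplicate, then to series with 20 uM maximum. Fluorescence from substrate turnover by the recombinant enzyme was measured 0.5 h post-dosing, inhibition scored against acetonitrile vehicle.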

Test [8] addresses rat CYP3A2, Cyp3a2 (gene 266682) (UniProt P05183). Description: NVS_ADME_rCYP3A2: NovaScreen (NVS) CYP450-related Enzyme Activity (ADME) Assay for rat CYP3A2 (AID 2283128). In short, it runs like this:
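Fluorescence readout of extracted rat CYP3A2 activity 0.5 h post-dose, acetonitrile as negative control. Single-point testing in duplicate at 10 uM, followed by concentration series to a 20 uM maximum for actives.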

Chain of human CYP2C9, CYP2C9 (gene 1559) (P11712 whole entry, looked up): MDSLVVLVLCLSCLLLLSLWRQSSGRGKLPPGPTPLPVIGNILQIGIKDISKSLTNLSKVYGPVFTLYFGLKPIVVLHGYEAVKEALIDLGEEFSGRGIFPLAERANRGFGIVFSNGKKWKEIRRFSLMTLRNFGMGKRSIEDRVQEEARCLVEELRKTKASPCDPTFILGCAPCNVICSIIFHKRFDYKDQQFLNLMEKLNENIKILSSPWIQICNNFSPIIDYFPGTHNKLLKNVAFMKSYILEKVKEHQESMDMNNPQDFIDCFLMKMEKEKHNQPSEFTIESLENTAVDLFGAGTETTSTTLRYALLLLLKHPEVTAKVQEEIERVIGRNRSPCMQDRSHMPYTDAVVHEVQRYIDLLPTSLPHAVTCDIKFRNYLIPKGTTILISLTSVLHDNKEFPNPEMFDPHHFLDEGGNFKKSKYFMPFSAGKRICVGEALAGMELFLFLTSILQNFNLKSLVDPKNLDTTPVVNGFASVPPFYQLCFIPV
Chain of Cytochrome P450 3A4 (Homo sapiens) (P08684 whole entry, looked up): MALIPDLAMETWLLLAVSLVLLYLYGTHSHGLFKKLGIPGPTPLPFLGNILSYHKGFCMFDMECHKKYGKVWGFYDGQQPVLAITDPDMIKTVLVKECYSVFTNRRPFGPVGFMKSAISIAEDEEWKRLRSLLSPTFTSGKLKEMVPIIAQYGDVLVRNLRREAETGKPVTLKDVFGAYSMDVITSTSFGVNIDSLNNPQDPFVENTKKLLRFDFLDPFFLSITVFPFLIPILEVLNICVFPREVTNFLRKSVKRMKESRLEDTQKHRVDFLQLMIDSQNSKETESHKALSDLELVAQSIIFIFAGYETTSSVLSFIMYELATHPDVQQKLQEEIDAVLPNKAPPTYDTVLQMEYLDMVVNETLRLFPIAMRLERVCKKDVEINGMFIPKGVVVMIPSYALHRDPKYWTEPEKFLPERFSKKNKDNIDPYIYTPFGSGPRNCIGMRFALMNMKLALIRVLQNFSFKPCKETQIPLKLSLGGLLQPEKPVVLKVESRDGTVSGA
Chain of rat CYP2C13, Cyp2c13 (gene 171521) (P20814 whole entry, looked up): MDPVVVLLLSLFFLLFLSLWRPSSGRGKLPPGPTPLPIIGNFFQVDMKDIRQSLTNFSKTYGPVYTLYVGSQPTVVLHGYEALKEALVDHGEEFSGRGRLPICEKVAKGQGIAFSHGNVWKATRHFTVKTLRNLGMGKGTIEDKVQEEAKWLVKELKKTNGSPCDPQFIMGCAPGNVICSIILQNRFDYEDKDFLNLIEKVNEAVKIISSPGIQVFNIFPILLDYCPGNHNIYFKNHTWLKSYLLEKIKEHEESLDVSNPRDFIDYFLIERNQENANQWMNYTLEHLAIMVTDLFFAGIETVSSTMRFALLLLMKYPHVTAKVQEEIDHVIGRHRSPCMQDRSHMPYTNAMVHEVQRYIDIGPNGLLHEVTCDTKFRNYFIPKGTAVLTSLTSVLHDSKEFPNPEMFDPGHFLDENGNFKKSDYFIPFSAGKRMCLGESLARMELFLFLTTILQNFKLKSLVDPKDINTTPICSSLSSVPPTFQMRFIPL
Chain of rat CYP2D2, Cyp2d26 (gene 25053) (P10634 whole entry, looked up, canonical isoform): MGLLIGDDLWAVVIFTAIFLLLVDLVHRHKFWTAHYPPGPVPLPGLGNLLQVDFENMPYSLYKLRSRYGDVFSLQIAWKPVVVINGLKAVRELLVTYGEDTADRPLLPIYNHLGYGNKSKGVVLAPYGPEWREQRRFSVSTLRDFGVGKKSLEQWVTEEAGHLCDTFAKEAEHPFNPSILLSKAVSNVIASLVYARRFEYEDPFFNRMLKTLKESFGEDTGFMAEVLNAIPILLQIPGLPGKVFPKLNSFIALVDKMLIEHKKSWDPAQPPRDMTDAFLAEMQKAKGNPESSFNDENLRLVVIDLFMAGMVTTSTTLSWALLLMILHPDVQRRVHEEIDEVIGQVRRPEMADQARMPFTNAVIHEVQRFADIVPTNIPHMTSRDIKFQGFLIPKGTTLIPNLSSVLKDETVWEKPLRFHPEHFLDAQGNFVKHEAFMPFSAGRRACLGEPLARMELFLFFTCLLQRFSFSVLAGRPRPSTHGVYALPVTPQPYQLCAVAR
Chain of rat CYP2A1, Cyp2a1 (gene 24894) (P11711 whole entry, looked up): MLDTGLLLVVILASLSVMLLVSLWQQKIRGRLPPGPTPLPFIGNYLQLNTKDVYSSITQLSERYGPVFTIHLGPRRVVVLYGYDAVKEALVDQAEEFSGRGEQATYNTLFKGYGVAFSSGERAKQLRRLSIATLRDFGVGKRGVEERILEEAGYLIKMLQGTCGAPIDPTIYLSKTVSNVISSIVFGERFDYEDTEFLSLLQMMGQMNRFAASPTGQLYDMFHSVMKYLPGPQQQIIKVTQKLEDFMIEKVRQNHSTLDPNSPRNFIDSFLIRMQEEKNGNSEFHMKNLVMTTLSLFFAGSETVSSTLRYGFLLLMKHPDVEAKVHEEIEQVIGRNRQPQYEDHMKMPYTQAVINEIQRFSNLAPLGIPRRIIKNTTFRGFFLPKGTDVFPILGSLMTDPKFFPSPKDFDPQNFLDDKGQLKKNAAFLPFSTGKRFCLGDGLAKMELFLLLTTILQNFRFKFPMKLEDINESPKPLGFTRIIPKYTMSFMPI
Chain of rat CYP2C11, Cyp2c11 (gene 29277) (P08683 whole entry, looked up): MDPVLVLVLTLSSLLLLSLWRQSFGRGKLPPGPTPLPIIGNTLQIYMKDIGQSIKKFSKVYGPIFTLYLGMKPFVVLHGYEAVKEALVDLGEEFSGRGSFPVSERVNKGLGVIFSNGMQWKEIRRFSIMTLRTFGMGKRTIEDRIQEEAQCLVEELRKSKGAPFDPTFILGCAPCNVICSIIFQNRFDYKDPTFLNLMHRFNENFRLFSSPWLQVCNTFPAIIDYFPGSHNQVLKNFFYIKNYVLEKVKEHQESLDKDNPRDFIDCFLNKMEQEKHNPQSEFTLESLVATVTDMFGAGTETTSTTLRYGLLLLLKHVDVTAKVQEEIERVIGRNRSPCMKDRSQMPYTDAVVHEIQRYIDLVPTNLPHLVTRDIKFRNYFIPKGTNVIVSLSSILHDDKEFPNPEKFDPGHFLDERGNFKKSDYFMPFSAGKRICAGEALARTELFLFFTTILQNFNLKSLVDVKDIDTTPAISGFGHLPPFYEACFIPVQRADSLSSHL
Chain of rat CYP3A2, Cyp3a2 (gene 266682) (P05183 whole entry, looked up): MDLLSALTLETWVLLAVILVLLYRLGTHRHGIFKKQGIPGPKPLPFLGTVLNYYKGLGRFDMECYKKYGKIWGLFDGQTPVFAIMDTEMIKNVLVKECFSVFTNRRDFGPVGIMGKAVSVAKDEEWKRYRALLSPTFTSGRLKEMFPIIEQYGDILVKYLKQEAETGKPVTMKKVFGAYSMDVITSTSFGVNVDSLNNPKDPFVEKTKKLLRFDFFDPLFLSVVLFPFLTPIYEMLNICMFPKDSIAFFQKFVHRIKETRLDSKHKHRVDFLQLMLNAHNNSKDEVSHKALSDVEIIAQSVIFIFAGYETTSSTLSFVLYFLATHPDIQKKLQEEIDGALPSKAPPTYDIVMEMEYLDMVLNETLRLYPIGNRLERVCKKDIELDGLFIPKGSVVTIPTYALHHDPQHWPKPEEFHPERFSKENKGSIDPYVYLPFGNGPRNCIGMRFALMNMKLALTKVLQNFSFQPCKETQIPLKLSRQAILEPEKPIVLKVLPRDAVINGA

With `CCOC(=O)C(C)Oc1ccc(Oc2nc3ccc(Cl)cc3o2)cc1` (stereo not given), the AC50 (as a rule, the concentration at which the activity in the assay is half-maximal) in test [1] was 10 µM (active).

Consider `CCCCCCC(C)OC(=O)COc1nc(F)c(Cl)c(N)c1Cl` (stereo not given), for which the outcome in [2] was inactive. Besides, the AC50 in test [3] was 7.6 µM (active); in test [1] it was 4.62 µM (active).

Regarding `CC1(C)C(C=C(Cl)Cl)C1C(=O)OCc1cccc(Oc2ccccc2)c1` (stereo not given), the result in test [1] was inactive.

In the case of `CCCN(CCC)C(=O)SCC`, in [1], the concentration at half-maximal activity (AC50) was 8.68 µM (active) and the call was inactive.

`COC(=O)CSc1cc(N=c2sc(=O)n3n2CCCC3)c(F)cc1Cl`: the compound was called inactive in test [4].

Turning to `CC(C)(C)[C@@H](O)[C@@H](Cc1ccc(Cl)cc1)n1cncn1`, the AC50 in test [2] was 6.81 µM (active); in test [3], 2.68 µM (active); in [1], 0.172 µM (active); in test [5] it was 1.7 µM (active); in [6], 2.05 µM (active); in test [7], 0.37 µM (active). The AC50 in the test on rat CYP3A1, gene 25642 was 3.44 µM (active); in test [8] it was 4.88 µM (active).

Turning to `S=C(S)NCCNC(=S)S.[Mn+2].[S-]C([S-])=NCCN=C([S-])[S-].[Zn+2]`, the AC50 in [2] was 1.63 µM (active) and 1.92 µM (active) and 4.37 µM (active); in the test on rat CYP3A1, gene 25642 it was 10 µM (active). Further, the compound was called inactive in [1] and in test [7].
